Measurements from PubChem BioAssay (NCI).
Compounds without any hit were thinned out: in the full panel of roughly 83,000, 20% have a hit.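 Percent growth is the endpoint: 0 to 100 indicates growth inhibition (40 means 60% inhibition), 0 means no net growth, and negative values indicate cell death.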 Unmarked numbers belong to inactive results. The source made the active and inactive calls. Rule for the calls: active = growth percent below 10; inactive = the rest.

Tests used:
Assay in all cases: NCI-60 one-dose screen, 48 h (100 = growth as untreated, 0 = no growth, -100 = all killed)
[1] = tested on: SK-MEL-2 melanoma; conditions: 10 µM unless noted
[2] = tested on: EKVX NSCLC; conditions: 10 µM unless noted
[3] = tested on: SN12C renal; conditions: 10 µM unless noted
[4] = tested on: UO-31 renal; conditions: 10 µM unless noted
[5] = tested on: TK-10 renal; conditions: 10 µM unless noted
[6] = tested on: ACHN renal; conditions: 10 µM unless noted
[7] = tested on: CAKI-1 renal; conditions: 10 µM unless noted
[8] = tested on: A498 renal; conditions: 10 µM unless noted
[9] = tested on: CCRF-CEM leukemia; conditions: 10 µM unless noted
[10] = tested on: MOLT-4 leukemia; conditions: 10 µM unless noted
[11] = tested on: RPMI-8226 leukemia; conditions: 10 µM unless noted
[12] = tested on: OVCAR-5 ovarian; conditions: 10 µM unless noted
[13] = tested on: OVCAR-4 ovarian; conditions: 10 µM unless noted
[14] = tested on: SK-OV-3 ovarian; conditions: 10 µM unless noted
[15] = tested on: IGROV1 ovarian; conditions: 10 µM unless noted
[16] = tested on: OVCAR-3 ovarian; conditions: 10 µM unless noted
[17] = tested on: HS 578T breast; conditions: 10 µM
[18] = tested on: NCI/ADR-RES ovarian; conditions: 10 µM unless noted
[19] = tested on: OVCAR-8 ovarian; conditions: 10 µM unless noted
[20] = tested on: SR leukemia; conditions: 10 µM unless noted

Molecule `O=[N+]([O-])c1ccccc1CN1CCCCC1` has a growth [1] of 100%, a growth [2] of 86.8% and a growth [3] of 105%. The growth [4] was 89.4%, the growth [5] was 121% and the growth [6] was 113%. For the same molecule, the growth [7] was 108%, the growth [8] was 99.5% and the growth [9] was 85.4%. It also gave a growth [10] of 115%, a growth [11] of 109% and a growth [12] of 102%. It also gave a growth [13] of 114%, a growth [14] of 127% and a growth [15] of 114%. It also gave a growth [16] of 109%, a growth [17] of 118% and a growth [18] of 104%.

With `CCCCCCCCCCCCCCCCCC1=NC(C)(C)CN1C(C)(C)CO` the growth [1] was -69% (active), the growth [2] was 27% and the growth [3] was 11.6%. For the same molecule, the growth [4] was -52.9% (active), the growth [5] was -35.1% (active) and the growth [6] was -75.6% (active). For the same molecule, the growth [7] was -65.2% (active), the growth [8] was 78.9% and the growth [9] was -52.9% (active). For the same molecule, the growth [10] was -55.2% (active), the growth [11] was -35.3% (active) and the growth [19] was -80.4% (active). The growth [12] was 37.9%, the growth [13] was 3.31% (active) and the growth [14] was -40% (active). For the same molecule, the growth [15] was -83.8% (active), the growth [16] was -1.05% (active) and the growth [17] was 15.3%. For the same molecule, the growth [18] was -7.97% (active).

With `F` the growth [1] was -27.7% [6.87 mM] (active), the growth [2] was -14.8% [6.87 mM] (active) and the growth [3] was 27% [6.87 mM]. For the same molecule, the growth [4] was 12% [6.87 mM], the growth [5] was 4.45% [6.87 mM] (active) and the growth [6] was 23.6% [6.87 mM]. The growth [7] was 28.9% [6.87 mM], the growth [8] was -28.8% [6.87 mM] (active) and the growth [9] was 29.9% [6.87 mM]. For the same molecule, the growth [10] was 23.5% [6.87 mM], the growth [11] was 22.4% [6.87 mM] and the growth [19] was 30% [6.87 mM]. For the same molecule, the growth [12] was 10.6% [6.87 mM], the growth [13] was 76.2% [6.87 mM] and the growth [14] was 8.2% [6.87 mM] (active). For the same molecule, the growth [15] was 53.5% [6.87 mM], the growth [16] was 71.5% [6.87 mM] and the growth [18] was 8.42% [6.87 mM] (active).

For `COc1c(B(O)O)cccc1-c1nc2ccc3[nH]ncc3c2c2c1CCCC2`, the growth [1] was 33.7%, the growth [2] was 23.6% and the growth [3] was 23.7%. For the same molecule, the growth [4] was 0.387% (active), the growth [5] was 11.5% and the growth [6] was 3.93% (active). For the same molecule, the growth [7] was 5.83% (active), the growth [8] was -16.4% (active) and the growth [10] was 11.5%. For the same molecule, the growth [20] was 13.9%, the growth [11] was 7.44% (active) and the growth [19] was 17%. For the same molecule, the growth [12] was 29.5%, the growth [13] was 74.2% and the growth [14] was 6.76% (active). For the same molecule, the growth [15] was 13.8%, the growth [16] was 19.3% and the growth [17] was 14.6%. It also gave a growth [18] of 50.7%.

`CC(C)[C@H](CN)NC[C@H](C)NS(=O)(=O)c1ccc(C(C)(C)C)cc1` showed a growth [1] of 101%, a growth [2] of 90% and a growth [3] of 99.8%. For the same molecule, the growth [4] was 77.1%, the growth [5] was 93.8% and the growth [6] was 103%. It also gave a growth [7] of 94.1%, a growth [8] of 107% and a growth [10] of 92.6%. It also gave a growth [20] of 110%, a growth [11] of 90.4% and a growth [19] of 97.5%. The growth [12] was 106%, the growth [13] was 87.5% and the growth [14] was 105%. The growth [15] was 97%, the growth [16] was 103% and the growth [17] was 87.9%. It also gave a growth [18] of 104%.

`C=CCN(CCOC(=O)c1ccc([N+](=O)[O-])cc1)CCOC(=O)c1ccc([N+](=O)[O-])cc1` was tested, and the growth [1] was 110%, the growth [2] was 96.1% and the growth [3] was 143%. For the same molecule, the growth [4] was 69.9%, the growth [5] was 114% and the growth [6] was 95%. The growth [7] was 86.1%, the growth [8] was 95.2% and the growth [9] was 94.3%. It also gave a growth [10] of 96.2%, a growth [11] of 94.3% and a growth [12] of 102%. For the same molecule, the growth [13] was 99.5%, the growth [14] was 99.2% and the growth [15] was 88.1%. It also gave a growth [16] of 104%, a growth [17] of 101% and a growth [18] of 96.8%.

`CCN(C)CCCOc1ccc(/C(=C(\C)Cc2cccc(OC)c2)c2ccc(OC(C)=O)cc2)cc1` gave a growth [1] of 103%, a growth [2] of 92.5% and a growth [3] of 95%. For the same molecule, the growth [4] was 92%, the growth [5] was 95% and the growth [6] was 104%. The growth [7] was 94.9%, the growth [8] was 94.3% and the growth [10] was 103%. The growth [20] was -8.45% (active), the growth [11] was 102% and the growth [19] was 105%. The growth [12] was 99.6%, the growth [13] was 103% and the growth [14] was 93.7%. The growth [15] was 102%, the growth [16] was 105% and the growth [17] was 94%. It also gave a growth [18] of 101%.

`COc1ccc(C(=O)C(CN(C)C)c2ccccc2)cc1` (centres undefined) showed a growth [1] of 14.6%, a growth [2] of 28.1% and a growth [3] of 31.4%. For the same molecule, the growth [4] was -18.7% (active), the growth [5] was 29.5% and the growth [6] was -71.4% (active). The growth [7] was -46.7% (active), the growth [8] was 60.2% and the growth [9] was 12.6%. For the same molecule, the growth [10] was 21.7%, the growth [11] was 9.15% (active) and the growth [19] was 17%. For the same molecule, the growth [12] was 44.3%, the growth [13] was 33.4% and the growth [14] was 110%. For the same molecule, the growth [15] was 1.31% (active), the growth [16] was 0.0357% (active) and the growth [17] was -13.8% (active). For the same molecule, the growth [18] was 9.35% (active).
